Data on 34 targets can be found in the supplement of paper PMC10849652.

About 8,800 targets were measured; listed, in parts, are those with a hit and a random draw of the rest. About 0.5% of all pairs of compound and target were hits. A number with no mark means an inactive call.

Sequence of UniProt P0CAP2 (P0CAP2 whole entry, looked up): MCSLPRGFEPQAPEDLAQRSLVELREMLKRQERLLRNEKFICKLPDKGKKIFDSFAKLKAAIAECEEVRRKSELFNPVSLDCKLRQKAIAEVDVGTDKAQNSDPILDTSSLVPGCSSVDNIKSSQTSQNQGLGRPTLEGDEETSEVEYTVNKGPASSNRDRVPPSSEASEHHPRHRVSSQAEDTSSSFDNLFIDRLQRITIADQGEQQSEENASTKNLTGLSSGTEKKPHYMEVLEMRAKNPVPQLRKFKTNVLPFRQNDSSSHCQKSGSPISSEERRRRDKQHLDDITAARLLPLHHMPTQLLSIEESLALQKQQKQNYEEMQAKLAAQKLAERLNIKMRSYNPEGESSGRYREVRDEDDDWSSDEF
Sequence of UniProt P54277 (P54277 whole entry, looked up): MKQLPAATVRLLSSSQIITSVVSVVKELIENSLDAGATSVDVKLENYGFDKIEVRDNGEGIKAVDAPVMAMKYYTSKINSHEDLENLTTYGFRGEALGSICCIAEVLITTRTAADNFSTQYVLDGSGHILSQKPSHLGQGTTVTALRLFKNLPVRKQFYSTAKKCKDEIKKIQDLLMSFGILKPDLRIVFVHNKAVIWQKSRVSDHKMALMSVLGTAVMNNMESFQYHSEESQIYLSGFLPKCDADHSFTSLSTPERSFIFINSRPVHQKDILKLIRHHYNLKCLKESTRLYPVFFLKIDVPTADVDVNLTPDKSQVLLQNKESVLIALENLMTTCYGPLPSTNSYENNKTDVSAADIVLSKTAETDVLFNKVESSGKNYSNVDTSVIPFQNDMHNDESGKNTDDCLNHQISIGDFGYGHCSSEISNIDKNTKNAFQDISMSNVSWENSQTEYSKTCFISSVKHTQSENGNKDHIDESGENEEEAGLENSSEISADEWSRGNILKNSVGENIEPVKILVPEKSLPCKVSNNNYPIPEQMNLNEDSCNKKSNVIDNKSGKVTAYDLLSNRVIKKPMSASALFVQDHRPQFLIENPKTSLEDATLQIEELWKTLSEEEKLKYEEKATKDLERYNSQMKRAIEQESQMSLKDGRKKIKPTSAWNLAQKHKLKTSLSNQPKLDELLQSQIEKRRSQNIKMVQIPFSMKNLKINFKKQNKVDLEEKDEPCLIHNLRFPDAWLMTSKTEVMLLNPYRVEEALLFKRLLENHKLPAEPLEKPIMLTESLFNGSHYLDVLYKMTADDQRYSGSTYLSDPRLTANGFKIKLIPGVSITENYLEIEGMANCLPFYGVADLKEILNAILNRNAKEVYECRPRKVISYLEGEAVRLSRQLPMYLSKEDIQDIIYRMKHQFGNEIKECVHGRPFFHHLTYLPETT
Sequence of UniProt Q9UHX1 (Q9UHX1 whole entry, looked up): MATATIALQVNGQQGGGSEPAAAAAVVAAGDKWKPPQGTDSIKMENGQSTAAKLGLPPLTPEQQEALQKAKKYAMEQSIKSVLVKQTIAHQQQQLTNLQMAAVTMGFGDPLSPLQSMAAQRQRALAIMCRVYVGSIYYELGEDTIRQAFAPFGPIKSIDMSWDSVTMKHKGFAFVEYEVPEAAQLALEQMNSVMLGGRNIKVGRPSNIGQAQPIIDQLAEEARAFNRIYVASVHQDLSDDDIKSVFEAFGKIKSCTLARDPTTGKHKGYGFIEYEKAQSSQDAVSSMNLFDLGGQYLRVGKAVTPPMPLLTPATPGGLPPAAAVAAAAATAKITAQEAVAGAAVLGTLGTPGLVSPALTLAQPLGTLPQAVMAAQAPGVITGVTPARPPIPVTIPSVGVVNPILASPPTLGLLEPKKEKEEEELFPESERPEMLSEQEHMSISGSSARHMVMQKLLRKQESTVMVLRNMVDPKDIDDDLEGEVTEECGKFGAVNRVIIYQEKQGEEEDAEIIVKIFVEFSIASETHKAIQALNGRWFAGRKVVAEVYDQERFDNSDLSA
Sequence of UniProt Q96C36 (Q96C36 whole entry, looked up): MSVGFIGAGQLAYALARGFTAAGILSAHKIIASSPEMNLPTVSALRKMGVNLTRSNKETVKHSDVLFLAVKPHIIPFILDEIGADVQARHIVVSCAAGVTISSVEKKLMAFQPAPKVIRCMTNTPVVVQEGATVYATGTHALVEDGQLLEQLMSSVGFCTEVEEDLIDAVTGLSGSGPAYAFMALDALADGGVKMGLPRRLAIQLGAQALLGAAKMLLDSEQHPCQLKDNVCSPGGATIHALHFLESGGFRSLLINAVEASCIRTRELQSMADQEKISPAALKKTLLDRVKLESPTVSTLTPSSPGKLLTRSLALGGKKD
Sequence of UniProt P29350 (P29350 whole entry, looked up): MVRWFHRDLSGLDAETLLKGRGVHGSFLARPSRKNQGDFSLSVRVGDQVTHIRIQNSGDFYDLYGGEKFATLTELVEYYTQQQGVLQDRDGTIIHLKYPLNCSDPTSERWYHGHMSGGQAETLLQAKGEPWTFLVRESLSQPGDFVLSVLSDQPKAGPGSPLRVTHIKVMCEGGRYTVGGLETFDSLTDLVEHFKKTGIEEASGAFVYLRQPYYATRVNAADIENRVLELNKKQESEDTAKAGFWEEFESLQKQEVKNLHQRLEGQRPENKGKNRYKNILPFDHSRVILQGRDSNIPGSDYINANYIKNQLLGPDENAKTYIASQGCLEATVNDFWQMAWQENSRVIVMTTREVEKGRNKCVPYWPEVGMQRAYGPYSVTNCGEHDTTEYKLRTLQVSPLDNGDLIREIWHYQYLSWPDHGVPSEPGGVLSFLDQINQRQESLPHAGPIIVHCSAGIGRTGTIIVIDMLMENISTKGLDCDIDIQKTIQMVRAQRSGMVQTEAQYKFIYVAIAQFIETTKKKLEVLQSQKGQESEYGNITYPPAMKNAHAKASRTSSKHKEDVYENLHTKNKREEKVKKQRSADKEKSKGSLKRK
Sequence of UniProt P46019 (P46019 whole entry, looked up): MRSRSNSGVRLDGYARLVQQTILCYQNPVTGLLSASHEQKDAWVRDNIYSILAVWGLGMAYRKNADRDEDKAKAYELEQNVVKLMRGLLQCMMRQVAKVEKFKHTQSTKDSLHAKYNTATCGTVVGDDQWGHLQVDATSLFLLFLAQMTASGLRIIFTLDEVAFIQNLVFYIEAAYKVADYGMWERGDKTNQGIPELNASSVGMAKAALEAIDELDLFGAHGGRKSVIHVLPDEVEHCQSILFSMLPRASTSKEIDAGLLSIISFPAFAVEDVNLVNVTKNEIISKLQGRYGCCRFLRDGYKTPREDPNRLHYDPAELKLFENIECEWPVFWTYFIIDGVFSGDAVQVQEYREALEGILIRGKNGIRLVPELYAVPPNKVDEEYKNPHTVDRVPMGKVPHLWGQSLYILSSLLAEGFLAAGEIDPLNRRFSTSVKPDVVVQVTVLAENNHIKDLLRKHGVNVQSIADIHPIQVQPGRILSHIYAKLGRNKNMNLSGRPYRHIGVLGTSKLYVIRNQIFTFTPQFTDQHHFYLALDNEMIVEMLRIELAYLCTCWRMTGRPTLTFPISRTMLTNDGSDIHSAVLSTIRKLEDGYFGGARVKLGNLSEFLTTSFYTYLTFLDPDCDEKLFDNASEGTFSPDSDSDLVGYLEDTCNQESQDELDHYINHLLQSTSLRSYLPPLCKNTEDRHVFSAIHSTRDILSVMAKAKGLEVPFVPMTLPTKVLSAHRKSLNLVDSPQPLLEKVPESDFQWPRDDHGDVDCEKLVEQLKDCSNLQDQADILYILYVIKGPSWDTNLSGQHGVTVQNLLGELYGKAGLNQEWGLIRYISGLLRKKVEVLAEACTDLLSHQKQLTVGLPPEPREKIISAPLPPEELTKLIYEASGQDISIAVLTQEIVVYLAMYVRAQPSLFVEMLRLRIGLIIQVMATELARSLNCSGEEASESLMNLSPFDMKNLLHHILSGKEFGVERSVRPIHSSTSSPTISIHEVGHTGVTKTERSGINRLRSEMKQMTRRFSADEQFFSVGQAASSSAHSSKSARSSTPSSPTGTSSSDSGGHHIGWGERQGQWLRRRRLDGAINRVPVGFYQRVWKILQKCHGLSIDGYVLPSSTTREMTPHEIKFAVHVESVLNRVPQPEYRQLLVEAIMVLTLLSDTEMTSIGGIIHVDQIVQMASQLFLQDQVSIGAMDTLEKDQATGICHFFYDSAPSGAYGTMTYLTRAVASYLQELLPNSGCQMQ
Sequence of UniProt Q9BUL8 (Q9BUL8 whole entry, looked up): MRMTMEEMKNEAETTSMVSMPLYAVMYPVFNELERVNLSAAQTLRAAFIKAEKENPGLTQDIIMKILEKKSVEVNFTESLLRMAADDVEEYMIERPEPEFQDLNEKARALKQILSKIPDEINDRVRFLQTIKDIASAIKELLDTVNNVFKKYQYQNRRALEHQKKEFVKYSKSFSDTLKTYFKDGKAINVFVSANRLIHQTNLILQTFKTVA
Sequence of UniProt P06454 (P06454 whole entry, looked up): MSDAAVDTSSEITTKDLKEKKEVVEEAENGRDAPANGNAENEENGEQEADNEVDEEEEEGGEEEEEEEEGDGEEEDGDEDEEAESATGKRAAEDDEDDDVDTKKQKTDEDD

Compound in this experiment: c1cn2cc(-c3ccc4cn[nH]c4c3)nc(Nc3ccc(N4CCOCC4)cc3)c2n1 [entospletinib]
Briefly: log2 fold change, soluble protein after heating vs DMSO (PISA); higher = thermal stabilisation; K562 lysate, 10 uM; active = over 0.2 and 3.5 SD of the protein, either way, in both replicates (recomputed). An outline of the steps: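 Quantification was by TMTpro 16plex LC-MS/MS with equalised channel sums, applied to the supernatant after 21,000xg for 90 min. Samples were crude K562 extract at 1 mg/mL protein in PBS pH 7.4 with 1 mM MgCl2, treated with 10 μM compound for 30 min, heated for 3 min across 48°C-58°C, pooled and brought to 0.5% NP-40 at 4°C. Values are log-two fold changes in thermal stability relative to solvent controls, from duplicates.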
Take PIAS2 (UniProt O75928): the log2 fold change is 0.01.

PDAP1 (UniProt Q13442): the log2 fold change is -0.027.

For PTPN23 (UniProt Q9H3S7), the log2 fold change is 0.009.

Turning to PIP4K2C (UniProt Q8TBX8), the log2 fold change was 0.004.

Consider PDCD6IP (UniProt Q8WUM4), for which the log2 fold change is -0.009.

Take PRIM1 (UniProt P49642): the log2 fold change was 0.035.

Consider PPCDC (UniProt Q96CD2), for which the log2 fold change is 0.002.

On to PDXDC1 (UniProt Q6P996), for which the log2 fold change was -0.019.

With PDCD10 (UniProt Q9BUL8), the log2 fold change is 0.011.

As to POLR2M (UniProt P0CAP2), the log2 fold change is 0.076.

Take PYCR2 (UniProt Q96C36): the log2 fold change was 0.

With PUM1 isoform 3 (UniProt Q14671), the log2 fold change was -0.009.

PHKA2 (UniProt P46019): the log2 fold change is -0.012.

With PI4KB (UniProt Q9UBF8), the log2 fold change is 0.184.

As to PTPN6 isoform 4 (UniProt P29350), the log2 fold change is 0.107.

Consider PTMA (UniProt P06454), for which the log2 fold change is -0.025.

With PI4K2A (UniProt Q9BTU6), the log2 fold change is 0.001.

In the case of PTP4A1 (UniProt Q93096), the log2 fold change is -0.009.

PPFIA2 (UniProt O75334): the log2 fold change is -0.036.

Consider PUF60 isoform 2 (UniProt Q9UHX1), for which the log2 fold change is 0.027.

As for PRKCSH (UniProt K7ELL7), the log2 fold change was -0.097.

Take PGRMC1 (UniProt O00264): the log2 fold change is -0.02.

With PGLS (UniProt O95336), the log2 fold change is 0.003.

Consider PIP4P2 (UniProt Q8N4L2), for which the log2 fold change is -0.05.

In the case of PPIL3 (UniProt Q9H2H8), the log2 fold change is -0.016.

PLA2G4B isoform 6 (UniProt P0C869): the log2 fold change was 0.06.

As to PMS1 (UniProt P54277), the log2 fold change was -0.011.

With POC5 (UniProt Q8NA72), the log2 fold change was -0.184.

Turning to PELO (UniProt Q9BRX2), the log2 fold change is 0.006.

With PIK3R2 (UniProt O00459), the log2 fold change was -0.092.

PRKAR2B (UniProt P31323): the log2 fold change was -0.055.

PIP4K2B (UniProt P78356): the log2 fold change was -0.013.

As to PRKCA (UniProt P17252), the log2 fold change was 0.018.

On to POLR2M (UniProt Q6EEV4), for which the log2 fold change is -0.022.
